Results as given in PubChem BioAssay.
Where “and” joins values, the source holds several entries; their conditions need not be identical. Identical values can stand only once. Calls of active or inactive are those of the source.

Columns and labels:
[1] = system: Plasmodium falciparum Sir2 (PF13_0152, Sir2A); assay: Plasmodium falciparum Sir2A binding compounds – biochemical, small-molecule microarray, 635 nm fluorescence, primary screen (AID 1098); conditions: fluorescence 635 nm, higher = more signal;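 further: score merges spot fluorescence intensity with its signal-to-noise ratio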
[2] = probe aDKK1 binding to arrayed compounds – biochemical, biotinylated probe, 635/667 nm fluorescence, primary screen (AID 1099); conditions: small-molecule microarray, higher = more signal;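 further: score merges 667nm spot fluorescence with signal to noise across triplicate slides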
[3] = probe aCHRDL2 binding to arrayed compounds – biochemical, biotinylated probe, 635/667 nm fluorescence, primary screen (AID 1100); conditions: small-molecule microarray, higher = more signal
[4] = change in splice reporter luminescence, either direction, cell-based, HEK293, spliceosome inhibition project, primary screen (AID 1101); conditions: HEK293 splicing luciferase reporter, 24 h, higher = more signal, called active from +8 up or from −8 down;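 further: HEK293 cells carrying a splicing-competent luciferase reporter gene; test concentration not given here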
[5] = molecular target: Fibroblast growth factor 10 (Homo sapiens) (UniProt O15520); assay: compounds binding fibroblast growth factor 10 – biochemical, small-molecule microarray, 635 nm fluorescence, primary screen (AID 1102); conditions: FGF10 binding, fluorescence 635 nm, higher = more signal
[6] = system: glycogen synthase kinase-3 (GSK3A per assay name; protocol says GSK3B); assay: compounds binding glycogen synthase kinase-3 – biochemical, small-molecule microarray, 635 nm fluorescence, GSK3A, primary screen (AID 1103); conditions: fluorescence 635 nm, higher = more signal; further: the record names both GSK3A and GSK3B
[7] = molecular target: Epidermal growth factor receptor (Homo sapiens) (UniProt P00533); assay: compounds binding epidermal growth factor receptor – biochemical, small-molecule microarray, 635 nm fluorescence, primary screen (AID 1104); conditions: EGFR binding, higher = more signal;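 further: score merges 667 nm emission intensity with spot signal to noise over triplicate slides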
[8] = molecular target: Follistatin-related protein 3 (Homo sapiens) (UniProt O95633); assay: compounds binding follistatin-related protein 3 – biochemical, small-molecule microarray, 635 nm fluorescence, primary screen (AID 1105); conditions: FSTL3 binding, higher = more signal;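 further: score merges emission near 667 nm and signal to noise per printed spot across three slides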
[9] = molecular target: Dickkopf-related protein 1 (Homo sapiens) (UniProt O94907); assay: small molecules binding DKK1 protein – biochemical, small-molecule microarray, 635 nm fluorescence scan, primary screen (AID 1106); conditions: higher = more signal;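 further: score merges emission near 667 nm with signal to noise over three replicate slides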
[10] = system: Inhibin beta A chain (activin A); assay: small molecules binding activin A – biochemical, small-molecule microarray, 635 nm fluorescence scan, primary screen (AID 1107); conditions: INHBA, higher = more signal;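 further: mouse activin A protein probed at 4.33 µg/mL on printed slides; score merges bound-protein fluorescence near 667 nm with spot signal-to-noise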
[11] = system: Human papillomavirus type 1a protein E7 (residues 44-93); assay: small molecules binding HPV E7 44-93 – biochemical, small-molecule microarray, residues 44-93, 635 nm fluorescence, primary screen (AID 1108); conditions: fluorescence 635 nm, higher = more signal;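 further: E7 fragment applied at 1 µg/mL in TBST for 1 h at 4 C; score combines spot fluorescence with its signal to noise ratio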
[12] = hepatitis C replication reporter changes, two-sided – Huh7 cells, luciferase reporter, HCV replication inhibitor project, primary screen (AID 1109); conditions: Huh7 HCV replicon luciferase reporter, 48 h; higher = more signal;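 further: huh7 hepatoma cells harbouring a luciferase neomycin HCV replicon reporter; luciferase luminescence as measure of HCV replicon replication; test concentration not given here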
[13] = molecular target: Left-right determination factor 2 (Homo sapiens) (UniProt O00292); assay: small molecules binding LEFTY2 protein – biochemical, small-molecule microarray, 635 nm fluorescence scan, primary screen (AID 1110); conditions: higher = more signal
[14] = molecular target: Calmodulin-1 (Homo sapiens) (UniProt P0DP23); assay: small molecules binding calmodulin-1 with EGTA – biochemical, small-molecule microarray, Cy5-labelled CALM1, profiling panel (AID 1111); conditions: Cy5-CALM1 binding fluorescence, higher = more signal;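 further: labelled calmodulin applied in Tris saline Tween buffer holding calcium plus EGTA and DTT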
[15] = molecular target: Calmodulin-1 (Homo sapiens) (UniProt P0DP23); assay: small molecules binding Ca-loaded calmodulin-1 – biochemical, small-molecule microarray, Cy5-labelled CALM1, plus calcium, artefact control for SMM control-protein annotation, profiling panel (AID 1112); conditions: Cy5-CALM1 binding fluorescence, higher = more signal;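 further: score merges spot fluorescence with signal to noise from triplicate slides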
[16] = probe aWnt5a binding to arrayed compounds – biochemical, biotinylated probe, 635/667 nm fluorescence, primary screen (AID 1113); conditions: small-molecule microarray, higher = more signal;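 further: score merges 667 nm fluorescence intensity with signal-to-noise per printed feature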
[17] = probe aShh binding to arrayed compounds – biochemical, biotinylated probe, 635/667 nm fluorescence, primary screen (AID 1114); conditions: small-molecule microarray, higher = more signal;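 further: probe is biotin-labelled aShh protein from a stem cell growth factor screen; measures binding of labelled protein to compounds printed on the slide; score merges feature fluorescence at 667 nm with signal-to-noise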
[18] = probe aNog binding to arrayed compounds – biochemical, biotinylated probe, 635/667 nm fluorescence, primary screen (AID 1115); conditions: small-molecule microarray, higher = more signal;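 further: probe is biotinylated aNog protein used at 0.15 µg/mL for 1 h at 4 C; z-score combines 667 nm fluorescence of each spot with its signal to noise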
[19] = molecular target: Torsin-1A-interacting protein 1 (Homo sapiens) (UniProt Q5JTV8); assay: compound microarray binding of lysate hLAP1 – cell lysate, small-molecule microarray, COS7 lysate, 635/667 nm fluorescence, primary screen (AID 1116); conditions: 635 nm fluorescence, higher = more signal
[20] = molecular target: Alpha-bungarotoxin (Bungarus multicinctus) (UniProt P60615); assay: compounds binding labelled alpha-BTX control protein – biochemical, small-molecule microarray, Alexa647 label, 635/667 nm fluorescence, artefact control for SMM control protein annotation, profiling panel (AID 1117); conditions: alpha-BTX-A647 binding fluorescence, higher = more signal
Alpha-bungarotoxin (Bungarus multicinctus), sequence (P60615 whole entry, looked up): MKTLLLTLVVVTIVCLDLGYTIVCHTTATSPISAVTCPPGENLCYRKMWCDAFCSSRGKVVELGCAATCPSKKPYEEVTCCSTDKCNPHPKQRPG

Torsin-1A-interacting protein 1 (Homo sapiens), sequence (Q5JTV8 whole entry, looked up): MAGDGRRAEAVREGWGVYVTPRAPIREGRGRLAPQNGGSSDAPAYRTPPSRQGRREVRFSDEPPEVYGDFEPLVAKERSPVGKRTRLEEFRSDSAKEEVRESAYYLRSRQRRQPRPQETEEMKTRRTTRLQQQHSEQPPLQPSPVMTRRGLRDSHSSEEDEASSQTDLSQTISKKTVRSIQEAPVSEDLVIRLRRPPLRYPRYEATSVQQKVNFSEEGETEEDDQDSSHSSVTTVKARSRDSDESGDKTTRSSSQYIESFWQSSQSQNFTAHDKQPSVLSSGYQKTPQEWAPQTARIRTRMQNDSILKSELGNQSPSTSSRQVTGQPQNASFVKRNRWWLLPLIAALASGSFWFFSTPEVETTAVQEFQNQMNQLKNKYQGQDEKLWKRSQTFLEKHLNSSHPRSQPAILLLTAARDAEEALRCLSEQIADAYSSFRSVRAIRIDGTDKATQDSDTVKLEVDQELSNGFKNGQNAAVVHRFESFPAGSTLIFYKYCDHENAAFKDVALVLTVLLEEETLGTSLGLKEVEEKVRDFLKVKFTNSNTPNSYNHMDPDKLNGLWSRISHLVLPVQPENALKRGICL
Fibroblast growth factor 10 (Homo sapiens), sequence (O15520 whole entry, looked up): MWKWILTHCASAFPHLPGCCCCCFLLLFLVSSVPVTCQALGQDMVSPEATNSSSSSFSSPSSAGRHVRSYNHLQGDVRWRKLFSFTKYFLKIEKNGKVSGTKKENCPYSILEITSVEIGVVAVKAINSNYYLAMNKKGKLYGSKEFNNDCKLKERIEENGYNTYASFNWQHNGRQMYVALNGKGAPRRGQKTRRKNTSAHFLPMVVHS
Left-right determination factor 2 (Homo sapiens), sequence (O00292 whole entry, looked up): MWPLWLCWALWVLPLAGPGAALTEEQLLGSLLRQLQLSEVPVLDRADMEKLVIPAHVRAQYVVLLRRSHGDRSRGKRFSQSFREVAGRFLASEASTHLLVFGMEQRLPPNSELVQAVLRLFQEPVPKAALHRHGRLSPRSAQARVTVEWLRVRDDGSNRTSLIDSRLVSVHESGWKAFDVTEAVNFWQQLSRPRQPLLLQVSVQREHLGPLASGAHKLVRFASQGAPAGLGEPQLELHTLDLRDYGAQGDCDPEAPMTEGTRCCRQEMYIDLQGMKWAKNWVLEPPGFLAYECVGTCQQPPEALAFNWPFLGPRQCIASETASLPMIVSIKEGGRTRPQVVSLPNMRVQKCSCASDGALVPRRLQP
Epidermal growth factor receptor (Homo sapiens), sequence (P00533 whole entry, looked up): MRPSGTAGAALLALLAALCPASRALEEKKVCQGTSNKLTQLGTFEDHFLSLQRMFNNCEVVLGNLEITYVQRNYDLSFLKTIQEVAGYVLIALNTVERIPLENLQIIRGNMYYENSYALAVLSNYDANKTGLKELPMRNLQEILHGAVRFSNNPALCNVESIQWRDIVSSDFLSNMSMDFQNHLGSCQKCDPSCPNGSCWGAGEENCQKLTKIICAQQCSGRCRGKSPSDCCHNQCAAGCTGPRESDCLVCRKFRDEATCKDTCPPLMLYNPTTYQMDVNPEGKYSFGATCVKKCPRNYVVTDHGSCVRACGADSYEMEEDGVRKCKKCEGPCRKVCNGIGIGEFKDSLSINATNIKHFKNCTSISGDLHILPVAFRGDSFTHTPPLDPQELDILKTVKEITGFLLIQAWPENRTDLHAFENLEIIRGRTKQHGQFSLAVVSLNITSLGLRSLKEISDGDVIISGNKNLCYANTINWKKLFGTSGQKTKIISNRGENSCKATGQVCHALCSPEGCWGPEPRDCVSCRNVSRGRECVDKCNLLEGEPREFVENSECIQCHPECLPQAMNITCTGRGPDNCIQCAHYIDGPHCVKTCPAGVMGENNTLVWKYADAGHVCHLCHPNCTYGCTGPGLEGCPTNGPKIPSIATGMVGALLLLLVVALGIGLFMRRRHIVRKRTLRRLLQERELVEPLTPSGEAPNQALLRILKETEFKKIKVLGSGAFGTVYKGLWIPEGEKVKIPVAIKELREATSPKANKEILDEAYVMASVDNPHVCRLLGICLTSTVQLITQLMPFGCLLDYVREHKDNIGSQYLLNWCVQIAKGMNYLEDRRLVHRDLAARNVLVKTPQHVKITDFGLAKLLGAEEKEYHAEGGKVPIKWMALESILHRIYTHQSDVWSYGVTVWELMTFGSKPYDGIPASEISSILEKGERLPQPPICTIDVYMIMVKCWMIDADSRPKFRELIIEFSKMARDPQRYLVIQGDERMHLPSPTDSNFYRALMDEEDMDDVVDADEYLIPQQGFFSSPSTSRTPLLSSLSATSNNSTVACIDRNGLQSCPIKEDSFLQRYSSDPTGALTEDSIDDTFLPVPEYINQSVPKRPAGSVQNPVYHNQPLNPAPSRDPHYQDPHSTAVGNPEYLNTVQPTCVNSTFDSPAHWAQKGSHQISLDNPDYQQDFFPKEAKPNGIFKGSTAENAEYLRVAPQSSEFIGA
Follistatin-related protein 3 (Homo sapiens), sequence (O95633 whole entry, looked up): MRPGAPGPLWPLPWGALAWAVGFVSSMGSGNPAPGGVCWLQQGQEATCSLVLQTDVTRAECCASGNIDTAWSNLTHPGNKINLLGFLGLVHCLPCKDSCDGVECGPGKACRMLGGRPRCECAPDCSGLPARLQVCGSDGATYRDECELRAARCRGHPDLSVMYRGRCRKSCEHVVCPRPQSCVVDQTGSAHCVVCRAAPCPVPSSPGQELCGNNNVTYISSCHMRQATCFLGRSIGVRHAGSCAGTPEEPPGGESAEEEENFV
Dickkopf-related protein 1 (Homo sapiens), sequence (O94907 whole entry, looked up): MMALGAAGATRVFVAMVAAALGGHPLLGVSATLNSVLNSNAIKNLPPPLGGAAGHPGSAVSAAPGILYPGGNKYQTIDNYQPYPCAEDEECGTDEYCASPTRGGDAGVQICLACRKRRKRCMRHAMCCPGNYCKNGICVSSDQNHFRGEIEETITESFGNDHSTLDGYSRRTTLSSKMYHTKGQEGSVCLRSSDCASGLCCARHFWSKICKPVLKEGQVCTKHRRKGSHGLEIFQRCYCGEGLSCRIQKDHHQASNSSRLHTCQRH

| Compound | composite z-score [1] | composite z-score [2] | composite z-score [3] | z-score [4] | composite z-score [5] | composite z-score [6] | composite z-score [7] | composite z-score [8] | composite z-score [9] | composite z-score [10] | composite z-score [11] | z-score [12] | composite z-score [13] | composite z-score [14] | composite z-score [15] | composite z-score [16] | composite z-score [17] | composite z-score [18] | composite z-score [19] | composite z-score [20] |
| --- | --- | --- | --- | --- | --- | --- | --- | --- | --- | --- | --- | --- | --- | --- | --- | --- | --- | --- | --- | --- |
| COC(=O)C1=C(C)N(Cc2ccccc2)C2=C(C(C)=O)[C@H](c3ccccc3)[C@@](O)(C(=O)OC)C(=O)N2[C@@H]1c1ccccc1 | 0.765 and -0.399 | 0.156 and -0.547 | -0.535 and -0.652 | -0.694 (inactive) and -2.98 (inactive) | 0.686 and 0.158 | 0.845 and -0.533 | 0.365 and 0.197 | 0.796 and 0.145 | 0.591 and -0.0346 | 0.174 and 1.21 | 0.895 and -1.59 | -0.396 and 0.347 | 0.64 and -0.705 | -0.271 and -0.503 | 0.004 and -0.587 | -0.0944 and 0.0102 | 0.151 and -0.0146 | -0.205 and -0.342 | -0.0984 and -0.136 | 0.538 and -0.436 |
| C[N+](C)(C)CCCCNC(=O)[C@H]1C[C@H]2C(=O)N[C@@H](CCCC[N+](C)(C)C)C(=O)N2[C@H]1c1ccc(O)cc1 | 1.3 and 1.94 | -0.237 and -0.18 | -0.904 and -0.983 | 0.411 (inactive) and -1.57 (inactive) | 1.56 and 1.47 | 1.31 and 0.668 | 1.16 and 0.868 | 1.44 and 1.34 | 2.03 and 1.92 | 1.02 and 0.383 | 1.29 and 0.0427 | -0.999 and 0.723 | 1.41 and 1.47 | -0.0061 and -1.63 | -0.426 and -1.34 | -0.0685 and -0.0643 | -0.0011 and -0.0709 | 0.0416 and -0.7 | 0.699 and 0.0645 | 0.0509 and -0.801 |
| C=CCN(C(=O)C(c1cccs1)N(C(=O)/C=C\C(=O)O)C(C)(C)CO)c1ccc(OC)cc1 (stereo not given) | 1.39 and -1.69 | -0.117 and -0.0312 | 0.599 and 0.476 | -2.61 (inactive) and -1.39 (inactive) | -0.477 and -0.869 | -0.41 and -0.514 | -0.869 and -2.11 | -1.4 and -1.37 | -0.789 and -0.497 | -1.07 and -0.761 | -0.759 and -0.652 | 0.0435 and 2.82 | -1.77 and -2.47 | 0.459 and -0.933 | 0.891 and 0.235 | -0.0455 and -0.166 | -0.138 and -0.0626 | 0.162 and 0.292 | 0.588 and 1.06 | -2.1 and -1.16 |
| CCN1C(=O)[C@H]2[C@H]3[C@H](O)[C@H](O)CC(=NOC[C@@H](O)COCc4ccco4)[C@@H]3CC[C@H]2C1=O | 0.449 and 1.11 | 0.439 and -0.572 | -1.3 and -1.1 | 0.259 (inactive) and 0.403 (inactive) | -0.397 and 0.588 | 0.823 and -0.198 | 1.28 and 0.0979 | 1.21 and -0.333 | 1.56 and 0.836 | 0.666 and -0.0006 | -1.08 and -1.63 | 0.0085 and 1.42 | 1.32 and 0.764 | -1.05 and -0.872 | -1.72 and -1.74 | -0.0721 and -0.232 | -0.145 and -0.138 | 0.0326 and -0.0236 | 0.205 and -0.291 | 0.0851 and -0.421 |
| CC(CO)N1C(=O)[C@@H]2C3C(=O)OCCC=C[C@H]3OC23C=CCN(c2ccc(Cl)cc2)C(=O)[C@@H]13 (stereo not given in full) | 1.13 and 1.84 | -0.0514 and 0.0818 | 0.574 and 0.715 | 0.14 (inactive) and 0.899 (inactive) | -1.16 and 0.322 | -1.61 and -0.251 | -0.911 and -0.867 | -1.14 and -0.558 | -1.33 and -0.412 | 0.137 and 0.88 | -0.999 and 0.188 | -0.229 and -0.964 | -0.905 and -1.03 | 0.136 and 0.0733 | 1.09 and -0.66 | -0.0346 and -0.152 | -0.19 and -0.0035 | 0.0473 and 0.61 | -0.236 and 1.7 | 0.0882 and -0.198 |
| C=CCN(C(=O)C(c1cccs1)N(C(=O)/C=C\C(=O)O)c1ccc(CCO)cc1)C(C)(C)C (stereo not given) | -0.202 and 0.938 | -0.123 and 0.0381 | 0.274 and 1.05 | -0.14 (inactive) and 0.253 (inactive) | -0.99 and -2.19 | -0.265 and -0.746 | -1.41 and -1.91 | -1.76 and -2.36 | -2.48 and -2.7 | -1.03 and -2.06 | -1.51 and -0.35 | -0.18 and 0.135 | -3.2 and -3.93 | 0.295 and 0.0738 | 1.1 and 0.871 | -0.148 and -0.27 | -0.0035 and 0.568 | 1.1 and -0.0102 | 3.3 and 2.33 | -0.263 and -1.06 |
| C=CCN1C(=O)[C@]2(O[C@H](CCn3cc(CCO)nn3)[C@@H]([Si](C)(C)c3ccc(OC)cc3)[C@@H]2C)c2cc(N3C(=O)c4cccc5cccc3c45)ccc21 | 0.306 and 1.07 | -0.206 and -0.233 | -0.106 and -0.142 | -4 (inactive) and -3.52 (inactive) | 0.726 and 1.05 | 0.26 and 0.521 | -0.0684 and -0.247 | 0.228 and 0.181 | -0.0095 and -0.0589 | 0.538 and 0.516 | 1.33 and 0.725 | -5.11 and -5.13 | 0.238 and -0.0491 | 0.345 and 0.772 | -0.0218 and 0.227 | -0.0203 and 0.0079 | 0.0048 and 0.14 | -0.136 and -0.0115 | 1.11 and 0.749 | 0.334 and 0.366 |
| COC(=O)CC=C[C@@H](C)[C@@H](CO)NS(=O)(=O)c1ccc(C)cc1 | 0.266 and 0.348 | -0.393 and -0.371 | -0.591 and -0.895 | 0.538 (inactive) and -0.445 (inactive) | 0.394 and 0.774 | 0.635 and 0.827 | 0.667 and 0.395 | 0.505 and 1.3 | 0.998 and 0.71 | 0.0232 and -0.0806 | -0.314 and 0.755 | -0.465 and -0.0825 | 0.632 and 0.966 | -0.442 and -0.343 | -1.01 and -0.837 | -0.0405 and -0.0994 | -0.522 and 0.111 | -0.0503 and 0.0287 | -0.145 and 0.808 | -0.309 and 0.0211 |
| C=C[C@H](C)[C@H](O)c1ccc(O)c2ccccc12 | -0.826 and -0.608 | -0.338 and -0.232 | 0.151 and -0.0669 | -2.7 (inactive) and -1.54 (inactive) | -1.16 and 0.187 | -0.0928 and -0.78 | -0.989 and 0.375 | -0.433 and -0.63 | -0.644 and -0.0107 | 0.794 and 0.956 | -0.523 and -0.557 | -1.28 and -0.876 | -0.796 and -0.399 | -1.09 and -1.04 | -0.75 and -1.04 | -0.244 and -0.12 | -0.0769 and -0.138 | -0.37 and -0.46 | 0.159 and -0.0387 | 0.594 and -0.204 |
